# VCAM1 TNFa inh – reduces TNF alpha induced VCAM1 expression in HUVEC | inhibition, % at 2 µM | 95,000 compounds, 0.48% hits | HUVEC TNFa-induced VCAM-1 immunofluorescence, high-content imaging;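 active means inhibition above the batch mean plus 3 SD, with images confirmed as a hit by eye, cut at about 37% in these data; inconclusive means inhibition above that limit but hit not confirmed in images; inactive means inhibition not above that limit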;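 further: 0% = TNF-stimulated DMSO wells and 100% = unstimulated control wells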
# E-sel TNF inh – TNF alpha driven E-selectin expression inhibition; 120,000 compounds, 0.71% hits; inhibition, % at 2 µM; HUVEC TNFa-induced E-selectin immunofluorescence, high content;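 active means inhibition above the batch mean plus 3 SD, and confirmed as a hit on visual image review, cut at about 43% in these data; inconclusive means passes the inhibition cutoff but fails visual image review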;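 further: 0% = TNF-stimulated DMSO wells and 100% = unstimulated control wells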
# F-actin modifier – cytoskeleton assembly modification; HUVEC TNFa F-actin phalloidin imaging, high content; inhibition, % at 2 µM; 91,000 compounds, 0.18% hits;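 active means inhibition above the batch mean plus 3 SD and confirmed as a hit by visual image inspection, cut at about 30% in these data, passing the limit was not always enough; inconclusive means above the inhibition threshold but rejected on visual inspection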
# HUVEC tox TNFa – toxic to HUVEC cells under TNF alpha stimulation; HUVEC TNFalpha-stimulated, Hoechst cell count, imaging; cell count reduction, % at 2 µM; 93,000 compounds, 0.17% hits;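 active means cell count reduction exceeding the screen mean by over 5 SD, scaled to untreated wells per plate, cut at about 78% in these data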;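 further: cells counted after 24 h of TNF alpha exposure following the 1 h pretreatment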
# Starred values were filed as active, the others as inactive; ? = inconclusive; / = not tested or not shown. Compounds with a hit are over-represented: about 1.1% of the library has one in this group of screens.
SMILES,VCAM1 TNFa inh,E-sel TNF inh,F-actin modifier,HUVEC tox TNFa
O=C(NNC(=O)c1ccccc1-n1cccc1)c1ccc(Cl)cc1,-19,54*,/,9
Cc1cc(-c2ccccc2)nc2[n+]1CCN2C,14,/,11,-3
N#Cc1c2c(c(NCc3ccco3)n3c1nc1ccccc13)CCC2,52,/,-5,84*
N#Cc1cc2c(nc1SCC(=O)N1CCCCC1)CCCC2,52*,-6,7,19
Cc1ccc(CSc2nc3nc(C)cc(C)c3c(=O)[nH]2)cc1,/,2,/,/
CCC(C)(C)NC(=O)c1ccc(S(=O)(=O)N(C)c2ccccc2OC)cc1,-7,0,-7,5
CC(=O)c1c(C)[nH]c(C(=O)N2CCc3ccccc32)c1C,9,/,-8,-17
Cc1ccc(S(=O)(=O)NCc2ccc(C(=O)NCCN(Cc3ccccc3)C(C)C)cc2)cc1,/,-18,/,/
CS(=O)(=O)c1ccc(S(=O)CC(=O)OCc2ccccc2)c([N+](=O)[O-])c1 (centres undefined),/,100*,/,/
Cc1ccc(CNCC(O)(c2ccccc2)c2ccc(Cl)cc2)cc1 (centres undefined),/,67*,/,/
Cc1ccc(C)c(NC(=O)CCCCCCCCCCC2COCCO2)c1 (centres undefined),/,-6,/,/
Cc1ccc(Nc2nc(N)nc(CSc3nnc(-c4ccncc4)o3)n2)cc1,-4,-19,0,-16
O=C1c2cccc3c([N+](=O)[O-])ccc(c23)C(=O)N1c1ccccn1,33,-24,-85,43
COc1cccc(/C=C/C(=O)OCC(=O)Nc2ccc(Cl)c(S(=O)(=O)N(C)C)c2)c1,/,69*,/,/
CCOC(=O)c1cnn(-c2nc(CC)nc3sc4c(c23)CCC4)c1N,92*,/,-11,76
COc1ccc(C)cc1N1C(=N)/C(=C2/Nc3ccccc3S2)C(c2ccccc2)C1=O (centres undefined),/,-32,/,/
COc1ccccc1NC(=S)N(Cc1ccco1)Cc1cc2cccc(C)c2[nH]c1=O,/,61*,/,/
CCS(=O)(=O)N1CCCC(C(=O)NCc2cccc(OC)c2)C1 (centres undefined),27,53*,3,11
COCCCNC(=S)N1CCN(c2ccc([N+](=O)[O-])cc2)CC1,/,65*,/,/
CCOC(=O)c1cc(=O)n(Cc2ccccc2C)c2ccccc12,86*,-5,33*,-46
COC(=O)c1c(-c2ccccc2)csc1NC(=O)c1ccco1,3,71*,-19,8
N#Cc1ccc(NC(=O)C2CC(c3ccc(F)cc3)=NO2)cc1 (centres undefined),-6,93*,-43,4
O=C(Oc1ccc2ccc(=O)oc2c1)N1CCOCC1,90*,/,-29,79*
Cc1ncc(CO)c2cc(C(N)=O)c(=Nc3ccccc3)oc12,19,11,36*,-7
O=C(Nc1ccc(Cl)cc1)Nc1nnc(CSc2ccc(Cl)cc2)s1,/,64*,/,/
SMILES,VCAM1 TNFa inh,E-sel TNF inh,F-actin modifier,HUVEC tox TNFa
CC(/C=N/NC(=O)c1ccco1)=C\c1ccccc1,/,-14,/,/
COC(=O)c1nnn(-c2ccc(Cl)c(Cl)c2)c1C(=O)OC,/,73*,/,/
CCN(CC)c1ccc(C2C(C(=O)OCCOC)=C(C)NC3=C2C(=O)CC(C)(C)C3)cc1 (centres undefined),2,61*,-44,-12
Cc1cc(OCC(=O)Nc2ccncc2)c(C)cc1Br,-3,66*,15,-23
CCNC(=O)CCn1nc(-c2ccc(Cl)cc2)c2ccccc2c1=O,84*,/,-30,96*
COc1ccccc1N1CCN(S(=O)(=O)c2ccc(Br)s2)CC1,10,-3,-3,-13
Cc1ccc(N2C(=O)C3C4C=CC(CNC(=S)Nc5ccc(F)cc5)(O4)C3C2=O)cc1 (centres undefined),/,68*,/,/
CCN(CC)c1ccc(C2=NNC(=O)CC2C)cc1[N+](=O)[O-] (centres undefined),78*,-39,-53,52
COC(=O)CSc1nnc(-c2cccc(NC(=O)c3ccc(C)cc3)c2)n1C,-4,-17,-16,-19
CCOc1ccc(-n2nc(C(=O)NCCOC)c3ccccc3c2=O)cc1,/,2,/,/
Cc1ccc(C2(O)CN(c3ccccc3C)C3=[N+]2CCS3)cc1 (centres undefined),/,64*,/,/
CN(C(=S)Nc1ccccc1)c1ccccc1,/,1,/,/
Cn1c(=N)n(CC(O)c2ccco2)c2ccccc21 (centres undefined),-15,/,-26,-8
Cc1n[nH]c(C)c1CCc1nc2c3ccccc3nc(SCC(N)=O)n2n1,-4,/,-42,-20
O=C(Nc1ccccn1)c1sc2cccc(F)c2c1Cl,/,1,/,/
O=C(c1cccs1)N(C(=O)c1cccs1)c1ccc(Br)cn1,16,45*,-1,-11
CCC(CC)C(=O)c1c[nH]c(C(=O)NCCCN2CCOCC2)c1,-25,86*,14,-10
CCc1c(C)nc2ncnn2c1N1CCCC(C(=O)Nc2ccc(NC(C)=O)cc2)C1 (centres undefined),-8,-7,6,-5
O=C1C(=O)c2ccc(-c3ccccc3)cc2-c2ccccc21,64*,-28,-21,22
CC1(NC(=O)CC[N+](C)(C)CCO)CS(=O)(=O)CC1S(=O)(=O)[O-] (centres undefined),/,-38,/,/
C=CCNS(=O)(=O)c1nc(C)c(Cl)c(C)c1C#N,/,79*,/,/
COc1cnn(-c2ccccc2)c(=O)c1SCc1ccc(Cl)c(Cl)c1,6,2,16,-19
O=c1c2c(n3nnnc3n1-c1ccccc1)-c1ccccc1CC21CCCC1,-3,100*,-17,-28
CC(C)(C)c1ccc(C(=O)OCCNC(=O)c2c(Cl)nc3ccccn23)cc1,-1,22,-11,0
CCOCC(=O)Nc1c(C(=O)OCC)oc2ccccc12,3,8,17,-19
SMILES,VCAM1 TNFa inh,E-sel TNF inh,F-actin modifier,HUVEC tox TNFa
CCn1c2ccccc2c2cc(NC(=O)c3cc(OC)cc(OC)c3)ccc21,/,32,/,/
COC(=O)c1cc(COC(=O)c2nc3nccc(C)n3n2)oc1C,/,-6,/,/
Cn1ccc2c([N+](=O)[O-])cccc2c1=O,/,-4,/,/
O=c1c2c3c(sc2nc2n1CCCC2)CCCC3,-6,-60,-4,-6
Cc1c(C(=O)Nc2ccncc2)oc2ccccc12,2,31,3,-17
COC(=O)[C@@]1(Cc2ccc(F)cc2)[C@H]2c3cc(C(=O)N4CCCC4)n(CCc4c[nH]c5ccc(OC)cc45)c3C[C@H]2CN1C(=O)c1ccccc1,/,2,/,/
c1ccc(Cc2nnc(-c3ccccc3)o2)cc1,-6,-8,2,4
CC(C)(CO)NC(=O)CCCOc1ccc(Cl)cc1Cl,93*,8,31,-29
O=[N+]([O-])c1cc2c(cc1/C=N/Nc1nc(Nc3ccccc3)nc(N3CCCCC3)n1)OCO2,-4,57*,7,-6
CC(C(=O)O)C1SC(=O)NC1=O (centres undefined),2,70*,4,-15
CCCCn1c(CNC(=O)C23CC4CC(CC(C4)C2)C3)nnc1SC(C)CC (centres undefined),/,55,/,/
CN(C)c1ccc(N=Nc2ccccc2C(=O)OCC(=O)N(C)c2ccccc2)cc1,/,51,/,/
CC(C)C(=O)Nc1ccc(-c2nc3cccnc3o2)cc1,/,84*,/,/
O=C(NCc1cccs1)c1nc2c(nnn2Cc2ccccc2Cl)c(=O)[nH]1,54*,/,-4,-12
CC(C)C(c1nnnn1C(C)(C)C)N1CCC(Cc2ccccc2)CC1 (centres undefined),/,5,/,/
CCOC(=O)Cc1csc(SCC(=O)/C(C#N)=C(\C)N)n1,59*,14,22,79*
